The panel holds about 83,000 compounds, 20% with a hit somewhere; the sample as a whole holds those more often.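 Plates (96-well) were seeded with cells, treated with compound at one concentration, and incubated for 48 hours before percent growth was determined.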 Calls of active or inactive are those of the source. How the source made its calls: active means growth percent below 10; inactive means the rest.
test system: SW-620 colon; assay: NCI-60 one-dose screen, 48 h (100 = growth as untreated, 0 = no growth, -100 = all killed); details: 10 µM unless noted

Row | Compound | growth
1 | O=C(Nc1ccccc1Cl)OCCN1CCOCC1 | 104% (inactive)
2 | O=C(/C=C/C12c3ccccc3C(c3ccccc31)C1C(=O)N(c3ccc(Cl)cc3)C(=O)C12)c1ccccn1 (stereo not drawn) | -12.4% (active)
3 | CN1CCN(c2ccc(Nc3ncc(Cl)c(NC[C@@H]4CCCO4)n3)cc2)CC1 | 7.44% (active)
4 | Cc1ccc(S(=O)(=O)N(CC[C@@H]2C[C@H]2c2cc3ccccc3o2)C(=O)NC2CCCCC2)cc1 | 92.1% (inactive)
5 | CCCCCOC(=O)c1ccc(NC(=O)CNCC(C)C)cc1 | 98.5% (inactive)
6 | Cl.Fc1c[c-]c(-c2ccccn2)c(F)c1.[Pt].c1ccc([PH+](C[PH+](c2ccccc2)c2ccccc2)c2ccccc2)cc1 | -78.1% (active)
7 | COc1cc(C2C=C(c3cccc(NC(C)=O)c3)Nc3ncnn32)cc(OC)c1OC (stereo not drawn) | 27.6% (inactive)
8 | O=C(NCCN1CCC(O)CC1)c1cc2c(o1)C(=O)c1ccccc1C2=O | -78.3% (active)
9 | CN(C)CCN1C(=O)c2cccc3c(-c4ccc(-c5nc6c7ccccc7c7ccccc7c6[nH]5)cc4)ccc(c23)C1=O | 86% (inactive)
10 | CC(/C=N/NC(=O)c1cc(-c2ccco2)[nH]n1)=C\c1ccccc1 | 101% (inactive)
11 | CC(C)N(CCOC(=O)Nc1ccccc1Cl)C(C)C | 103% (inactive)
12 | O=C(NCOC(O)C(Cl)(Cl)Cl)NCOC(O)C(Cl)(Cl)Cl (stereo not drawn) | 108% (inactive)
13 | CCn1c(Sc2nnc(Nc3ccccc3)s2)nc2c1c(=O)n(C)c(=O)n2C | 97.6% (inactive)
14 | COc1ccc(-c2nc3sccn3c2/C=C/C(=O)c2c[nH]c3ccccc23)cc1 | 100% (inactive)
15 | CCCCCCNc1cc(C)nc2ccc(OC)cc12 | 68.7% (inactive)
16 | CNC(=O)c1cc(Oc2ccc3nc(NC(=O)Nc4cc(C(F)(F)F)cc(C(F)(F)F)c4)sc3c2)ccn1 | -36.1% (active)
17 | N#C/C=C(\c1ccc([N+](=O)[O-])cc1)n1nnc2cc(Cl)c(Cl)cc21 | -34.8% (active)
18 | CCCCCCCSc1ccc(C(=O)O)cc1 | 105% (inactive)
19 | N[C@@H]1CCC[C@H]1NCCCCN1C(=O)c2cccc3cccc(c23)C1=O | 38% (inactive)
20 | CCOC(=O)C1C(=O)C=C(c2cnccn2)CC1c1ccc(OC)c(OC)c1 (stereo not drawn) | 106% (inactive)

Row | Compound | growth
21 | CCN(CC)CCOC(=O)N1c2ccccc2Sc2ccccc21 | 94.4% (inactive)
22 | CCCN1CCN(c2ccc3nc(-c4ccc5nc(-c6ccc(OCC)c(OCC)c6)[nH]c5c4)[nH]c3c2)CC1 | -65.9% (active)
23 | COc1ccccc1NC(=O)Nc1ccc(-c2nc3ccccc3o2)cc1 | 111% (inactive)
24 | COc1ccc(/C=C2\COc3ccc(O)c(O)c3C2=O)c(OC)c1 | 64% (inactive)
25 | NC(=O)c1c(NC(=O)c2ccc(C(F)(F)F)cc2Cl)sc2c1CCC(=O)C2 | -49.7% (active)
26 | COc1ccc(/C(C)=C(\c2ccc(Cl)cc2)c2ccc(OCCN(C)C)cc2)cc1F | 54.8% (inactive)
27 | O=S(=O)(Cc1ccccc1)c1nc2ccccc2s1 | 26.3% (inactive)
28 | O=C1NC(=S)S/C1=C\N1N=C(c2ccc(Cl)cc2)CC1c1ccc(F)cc1 (stereo not drawn) | 92.1% (inactive)
29 | CC(=O)NCC(=O)Nc1ccc(-c2nnc3ccccn23)nc1.CC(=O)NCC(=O)Nc1ccc(-c2nnc3ccccn23)nc1.[Pt+2] | 105% (inactive)
30 | COc1ccc(-n2sc(=O)n(Cc3ccc(COC(=O)C(C)c4ccc(CC(C)C)cc4)cc3)c2=O)cc1 (stereo not drawn) | -12.5% (active)
31 | C=C(C)C1CCC(=C)C2CCC3(C)OC12/C=C(/COC(C)=O)CCC3O (stereo not drawn) | 106% (inactive)
32 | CCN(CCO)CC(=O)c1cc(Cl)cc(Cl)c1Cl | 102% (inactive)
33 | CNC=O | 93.5% (inactive)
34 | O=[N+]([O-])c1ccc(-c2cc3c(Nc4ccc(OCc5cccc(Cl)c5)c(Cl)c4)ncnc3s2)cc1 | 48.7% (inactive)
35 | Cc1nn(Cc2ccccc2)cc1C(=O)Nc1sc2c(c1C(N)=O)CCC(=O)C2 | 13.4% (inactive)
36 | CCOC(=O)c1c2c(c(C)n1C)-c1nn(Cc3ccc(OC)cc3)cc1CC2 | 96.9% (inactive)
37 | Cc1nc(Nc2ccc(NC(=S)Nc3ccccc3)cc2)c2ccccc2n1 | 106% (inactive)
38 | CCC(C)NCc1ccccc1 (stereo not drawn) | 101% (inactive)
39 | O=C(Nc1ccc(N2CCCCC2)c(Cl)c1)c1ccc(Br)o1 | 74.2% (inactive)

test system: MCF7 breast; assay: as above; details: 10 µM unless noted

Row | Compound | growth
40 | O=C(Nc1ccccc1Cl)OCCN1CCOCC1 | 105% (inactive)
41 | O=C(/C=C/C12c3ccccc3C(c3ccccc31)C1C(=O)N(c3ccc(Cl)cc3)C(=O)C12)c1ccccn1 (stereo not drawn) | 2.48% (active)
42 | CN1CCN(c2ccc(Nc3ncc(Cl)c(NC[C@@H]4CCCO4)n3)cc2)CC1 | 9.61% (active)
43 | Cc1ccc(S(=O)(=O)N(CC[C@@H]2C[C@H]2c2cc3ccccc3o2)C(=O)NC2CCCCC2)cc1 | 93.4% (inactive)
44 | CCCCCOC(=O)c1ccc(NC(=O)CNCC(C)C)cc1 | 94.3% (inactive)
45 | Cl.Fc1c[c-]c(-c2ccccn2)c(F)c1.[Pt].c1ccc([PH+](C[PH+](c2ccccc2)c2ccccc2)c2ccccc2)cc1 | -83.7% (active)
46 | COc1cc(C2C=C(c3cccc(NC(C)=O)c3)Nc3ncnn32)cc(OC)c1OC (stereo not drawn) | 18.3% (inactive)
47 | O=C(NCCN1CCC(O)CC1)c1cc2c(o1)C(=O)c1ccccc1C2=O | -69.7% (active)
48 | CN(C)CCN1C(=O)c2cccc3c(-c4ccc(-c5nc6c7ccccc7c7ccccc7c6[nH]5)cc4)ccc(c23)C1=O | 36.2% (inactive)
49 | CC(/C=N/NC(=O)c1cc(-c2ccco2)[nH]n1)=C\c1ccccc1 | 99.8% (inactive)
50 | CC(C)N(CCOC(=O)Nc1ccccc1Cl)C(C)C | 104% (inactive)
51 | O=C(NCOC(O)C(Cl)(Cl)Cl)NCOC(O)C(Cl)(Cl)Cl (stereo not drawn) | 89.6% (inactive)
52 | CCn1c(Sc2nnc(Nc3ccccc3)s2)nc2c1c(=O)n(C)c(=O)n2C | 98.6% (inactive)
53 | COc1ccc(-c2nc3sccn3c2/C=C/C(=O)c2c[nH]c3ccccc23)cc1 | 69.8% (inactive)
54 | CCCCCCNc1cc(C)nc2ccc(OC)cc12 | 58.8% (inactive)
55 | CNC(=O)c1cc(Oc2ccc3nc(NC(=O)Nc4cc(C(F)(F)F)cc(C(F)(F)F)c4)sc3c2)ccn1 | 0.0531% (active)
56 | N#C/C=C(\c1ccc([N+](=O)[O-])cc1)n1nnc2cc(Cl)c(Cl)cc21 | 1.7% (active)
57 | CCCCCCCSc1ccc(C(=O)O)cc1 | 84.3% (inactive)
58 | N[C@@H]1CCC[C@H]1NCCCCN1C(=O)c2cccc3cccc(c23)C1=O | 70% (inactive)
59 | CCOC(=O)C1C(=O)C=C(c2cnccn2)CC1c1ccc(OC)c(OC)c1 (stereo not drawn) | 93.1% (inactive)

Row | Compound | growth
60 | CCN(CC)CCOC(=O)N1c2ccccc2Sc2ccccc21 | 99.5% (inactive)
61 | CCCN1CCN(c2ccc3nc(-c4ccc5nc(-c6ccc(OCC)c(OCC)c6)[nH]c5c4)[nH]c3c2)CC1 | -59.5% (active)
62 | COc1ccccc1NC(=O)Nc1ccc(-c2nc3ccccc3o2)cc1 | 99% (inactive)
63 | COc1ccc(/C=C2\COc3ccc(O)c(O)c3C2=O)c(OC)c1 | 31.2% (inactive)
64 | NC(=O)c1c(NC(=O)c2ccc(C(F)(F)F)cc2Cl)sc2c1CCC(=O)C2 | 5.41% (active)
65 | COc1ccc(/C(C)=C(\c2ccc(Cl)cc2)c2ccc(OCCN(C)C)cc2)cc1F | 31.8% (inactive)
66 | O=S(=O)(Cc1ccccc1)c1nc2ccccc2s1 | 30.5% (inactive)
67 | O=C1NC(=S)S/C1=C\N1N=C(c2ccc(Cl)cc2)CC1c1ccc(F)cc1 (stereo not drawn) | 71.9% (inactive)
68 | CC(=O)NCC(=O)Nc1ccc(-c2nnc3ccccn23)nc1.CC(=O)NCC(=O)Nc1ccc(-c2nnc3ccccn23)nc1.[Pt+2] | 110% (inactive)
69 | COc1ccc(-n2sc(=O)n(Cc3ccc(COC(=O)C(C)c4ccc(CC(C)C)cc4)cc3)c2=O)cc1 (stereo not drawn) | 17.8% (inactive)
70 | C=C(C)C1CCC(=C)C2CCC3(C)OC12/C=C(/COC(C)=O)CCC3O (stereo not drawn) | 96.8% (inactive)
71 | CCN(CCO)CC(=O)c1cc(Cl)cc(Cl)c1Cl | 98.9% (inactive)
72 | CNC=O | 99.3% (inactive)
73 | O=[N+]([O-])c1ccc(-c2cc3c(Nc4ccc(OCc5cccc(Cl)c5)c(Cl)c4)ncnc3s2)cc1 | 44.1% (inactive)
74 | Cc1nn(Cc2ccccc2)cc1C(=O)Nc1sc2c(c1C(N)=O)CCC(=O)C2 | 13.6% (inactive)
75 | CCOC(=O)c1c2c(c(C)n1C)-c1nn(Cc3ccc(OC)cc3)cc1CC2 | 99.3% (inactive)
76 | Cc1nc(Nc2ccc(NC(=S)Nc3ccccc3)cc2)c2ccccc2n1 | 77.4% (inactive)
77 | CCC(C)NCc1ccccc1 (stereo not drawn) | 102% (inactive)
78 | O=C(Nc1ccc(N2CCCCC2)c(Cl)c1)c1ccc(Br)o1 | 49.9% (inactive)

Source: PubChem BioAssay (NCI)
